Test [1] is described as follows: antimalarial activity against Dd2 strain (AID 2302;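 active = growth inhibition above 50% at the single 2 µM test dose, taken to imply half-maximal potency below 2 µM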;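 also: 0% = DMSO untreated growth and 100% = chloroquine plus artemisinin killed control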). The settings on record: P. falciparum Dd2 in RBCs, LDH growth readout, 72 h; at 2 µM; active compounds read high.
Test [2] is described as follows: HepG2 cytotoxicity, primary screen, cytotoxicity control for P. falciparum antimalarial project, cell-based, ATP luminescence (AID 2303;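 active = inhibition above 50%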;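 also: 0% = DMSO wells and 100% = digitonin-killed cells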). The settings on record: HepG2 viability, 24-48 h, at 10 µM, active compounds read high.
For test [3], the target named is L-lactate dehydrogenase (Plasmodium falciparum (isolate CDC / Honduras)) (UniProt Q27743). Kind of test: PfLDH activity inhibition – cell lysate, 3D7 strain, counter-screen for P. falciparum growth inhibition project (AID 2304).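 Also: 0% = vehicle and 100% = reference inhibitor.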 The settings on record: P. falciparum 3D7 crude extract, LDH APAD/NBT absorbance; at 2 µM; active compounds read high. In general terms: Counterscreens check selectivity or assay interference.
Sequence of L-lactate dehydrogenase (Plasmodium falciparum (isolate CDC / Honduras)) (Q27743 whole entry, looked up): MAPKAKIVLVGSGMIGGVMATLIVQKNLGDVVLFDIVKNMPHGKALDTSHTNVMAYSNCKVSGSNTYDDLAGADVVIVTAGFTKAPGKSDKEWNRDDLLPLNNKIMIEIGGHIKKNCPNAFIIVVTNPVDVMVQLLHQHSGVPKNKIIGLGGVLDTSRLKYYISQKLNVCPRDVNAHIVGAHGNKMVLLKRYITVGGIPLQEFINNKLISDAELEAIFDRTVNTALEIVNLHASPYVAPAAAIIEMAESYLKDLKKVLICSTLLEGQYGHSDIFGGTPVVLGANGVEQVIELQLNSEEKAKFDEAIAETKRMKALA

Test [4] is described as follows: inhibition of 3D7 malaria parasite growth – strain 3D7 (AID 2306).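 Also: 0% = DMSO wells and 100% = chloroquine plus artemisinin control wells.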 The settings on record: P. falciparum 3D7 erythrocytic growth, LDH absorbance, 72 h; at 2 µM; active compounds read high.
In test [5] the target is Calcium-dependent protein kinase 1 (Plasmodium falciparum (isolate 3D7)) (UniProt P62344). Kind of test: PfCDPK1 kinase inhibitors, biochemical, TCAMS library (AID 1159585; cut-off not given, nearly all actives have IC50 up to about 0.98 µM;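 also: inhibitors leave more ATP so luminescence rises with inhibition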). The settings on record: recombinant PfCDPK1, Kinase-Glo ATP depletion luminescence.
Sequence of Calcium-dependent protein kinase 1 (Plasmodium falciparum (isolate 3D7)) (P62344 whole entry, looked up): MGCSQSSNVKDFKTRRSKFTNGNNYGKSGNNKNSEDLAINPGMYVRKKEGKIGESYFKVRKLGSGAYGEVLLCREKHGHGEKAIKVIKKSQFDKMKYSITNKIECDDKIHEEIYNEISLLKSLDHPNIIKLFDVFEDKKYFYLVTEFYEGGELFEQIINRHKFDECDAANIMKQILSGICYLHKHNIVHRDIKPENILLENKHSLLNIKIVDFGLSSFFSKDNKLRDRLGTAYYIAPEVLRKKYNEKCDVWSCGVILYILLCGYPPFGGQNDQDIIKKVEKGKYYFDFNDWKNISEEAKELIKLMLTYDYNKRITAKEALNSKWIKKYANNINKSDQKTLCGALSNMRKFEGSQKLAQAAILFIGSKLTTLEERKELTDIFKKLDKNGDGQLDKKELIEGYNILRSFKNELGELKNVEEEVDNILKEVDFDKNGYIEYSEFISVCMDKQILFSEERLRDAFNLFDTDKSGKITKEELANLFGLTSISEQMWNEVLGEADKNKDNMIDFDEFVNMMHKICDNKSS
In test [6] the target is Plasmodium falciparum protein kinase 6 (PK6, PF3D7_1337100) (UniProt Q8IDW1). Briefly: PfPK6 kinase inhibitors, biochemical, TCAMS library (AID 1159586). The settings on record: recombinant PfPK6, Kinase-Glo ATP depletion luminescence. A general note: Kinase-Glo reads ATP consumption through a luciferase reaction.
Sequence of Plasmodium falciparum protein kinase 6 (PK6, PF3D7_1337100) (Q8IDW1 1-305): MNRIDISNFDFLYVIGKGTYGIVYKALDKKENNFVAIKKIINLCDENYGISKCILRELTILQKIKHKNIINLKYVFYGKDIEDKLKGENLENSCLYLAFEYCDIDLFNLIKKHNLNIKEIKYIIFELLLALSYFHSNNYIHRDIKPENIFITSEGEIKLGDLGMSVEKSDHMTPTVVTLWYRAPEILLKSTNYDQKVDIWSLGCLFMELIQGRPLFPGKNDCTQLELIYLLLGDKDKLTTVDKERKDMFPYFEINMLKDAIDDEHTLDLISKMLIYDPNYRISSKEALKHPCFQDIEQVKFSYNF
Test [7] deals with Protein kinase 7 (PK7), Plasmodium falciparum 3D7 (PF3D7_0213400) (UniProt Q7YTF7). Briefly: inhibition of Plasmodium PK7 catalytic activity – biochemical, TCAMS antimalarial set, Kinase-Glo luminescence (AID 1159587). The settings on record: recombinant PfPK7, Kinase-Glo ATP depletion luminescence.
Sequence of Protein kinase 7 (PK7), Plasmodium falciparum 3D7 (PF3D7_0213400) (Q7YTF7 1-343): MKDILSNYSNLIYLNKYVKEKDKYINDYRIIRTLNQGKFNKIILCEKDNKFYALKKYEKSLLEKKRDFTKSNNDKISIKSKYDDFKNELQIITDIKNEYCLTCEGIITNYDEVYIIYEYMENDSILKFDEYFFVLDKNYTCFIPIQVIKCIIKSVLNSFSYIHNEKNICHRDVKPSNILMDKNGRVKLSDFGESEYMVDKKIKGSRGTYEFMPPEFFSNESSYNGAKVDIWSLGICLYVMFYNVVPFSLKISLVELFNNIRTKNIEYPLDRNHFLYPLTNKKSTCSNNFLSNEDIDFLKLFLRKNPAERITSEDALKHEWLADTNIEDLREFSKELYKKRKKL
Test [8] addresses Calcium-dependent protein kinase 4 (Plasmodium falciparum (isolate 3D7)) (UniProt Q8IBS5). Briefly: PfCDPK4 kinase inhibitors, biochemical, TCAMS library (AID 1159588; cut-off not given, nearly all actives have IC50 up to about 0.91 µM). The settings on record: recombinant PfCDPK4, Kinase-Glo ATP depletion luminescence.

A number with no mark means an inactive call. For some of these results: Potency and affinity values are given separately. Activity calls are given as the source filed them. Unless noted, no rule for the calls is given here.

In general, inhibition refers to the drop in the measured response relative to a control, in per cent.

Sequence of Calcium-dependent protein kinase 4 (Plasmodium falciparum (isolate 3D7)) (Q8IBS5 whole entry, looked up): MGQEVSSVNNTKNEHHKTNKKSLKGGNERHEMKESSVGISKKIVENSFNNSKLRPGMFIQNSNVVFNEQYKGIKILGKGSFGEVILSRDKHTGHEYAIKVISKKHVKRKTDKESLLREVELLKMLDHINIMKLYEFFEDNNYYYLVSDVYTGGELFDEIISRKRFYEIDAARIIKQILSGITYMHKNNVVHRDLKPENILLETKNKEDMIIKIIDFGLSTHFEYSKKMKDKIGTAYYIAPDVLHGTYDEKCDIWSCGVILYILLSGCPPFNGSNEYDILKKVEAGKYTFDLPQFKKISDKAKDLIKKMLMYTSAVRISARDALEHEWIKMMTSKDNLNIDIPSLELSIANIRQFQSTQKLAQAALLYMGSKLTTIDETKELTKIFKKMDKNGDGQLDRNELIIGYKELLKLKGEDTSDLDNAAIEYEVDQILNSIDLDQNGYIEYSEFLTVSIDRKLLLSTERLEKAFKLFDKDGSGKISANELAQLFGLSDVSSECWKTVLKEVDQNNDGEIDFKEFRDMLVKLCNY

On to `O=C(C=Cc1ccc(Cl)c(Cl)c1)NCCCCCN1CCCC(CCCNC(=O)c2sc3ccccc3c2Cl)C1` (stereo not given), for which the growth inhibition in test [1] is 32%; in test [4], 88% (active). Further, the inhibition in test [2] was 82% (active); in test [3], -3%. For the same compound, the outcome in test [5], in test [6], in test [7] and in test [8] was inactive.
Turning to `Cc1cc(Nc2cccc(C(F)(F)F)c2)nc(Nc2cccc(C(F)(F)F)c2)n1`, the growth inhibition in test [1] was 73% (active); in test [4] it was 100% (active). Besides, the results for the inhibition in test [2] and in test [3] were -1% and -3%, respectively. The result in test [5], in test [6], in test [7] and in test [8] was inactive.
As to `CC(C)(C)OC(=O)NCc1ccc(Nc2nnc(-c3cccc(OCC(=O)NCc4cc(C(F)(F)F)cc(C(F)(F)F)c4)c3)o2)cc1`, the results for the growth inhibition in test [1] and in test [4] were 19% and 90% (active), respectively. Further, the figures for the inhibition in test [2] and in test [3] were 32% and 1%, respectively. The outcome in test [5], in test [6], in test [7] and in test [8] was inactive.
For `Cc1cc(N2CCC(NS(=O)(=O)c3ccccc3)CC2)nc(Nc2cccc(C#N)c2)n1`, the growth inhibition in test [1] is 29%; in test [4], 93% (active). Also, the inhibition in test [2] was 52% (active); in test [3], 3%. Moreover, the outcome in test [5], in test [6], in test [7] and in test [8] was inactive.
`Cc1ccc(Cl)cc1N1CCN(CCCNC(=O)C2CCN(c3nc4ccccc4[nH]3)CC2)CC1`: the growth inhibition is -3% in test [1] and 88% (active) in test [4]. Besides, the results for the inhibition in test [2] and in test [3] were 41% and -1%, respectively. In addition, the result in test [5], in test [6], in test [7] and in test [8] was inactive.
As to `COc1cccc(NC(=O)[C@H](C)n2c(=O)[nH]c3ccccc3c2=O)c1`, the growth inhibition was 92% (active) in test [1] and 100% (active) in test [4]. Besides, the inhibition in test [2] is 8%; in test [3], -3%. Also, the result in test [5], in test [6], in test [7] and in test [8] was inactive.
Consider `CN1CCC(NCc2cccc(-c3nn(C)c4nc(NC5CCCC5)ncc34)c2)CC1`, for which the growth inhibition in test [1] was 44%; in test [4] it was 98% (active). For the same compound, the inhibition in test [2] was 1%; in test [3] it was -2%. In addition, the result in test [5], in test [6], in test [7] and in test [8] was inactive.
In the case of `Cc1noc(C)c1-c1ccc(C(=C2CCCCCCC2)c2ccc(O)cc2)cc1`, the growth inhibition is 48% in test [1] and 83% (active) in test [4]. In addition, the values for the inhibition in test [2] and in test [3] were -6% and 1%, respectively. Besides, the outcome in test [5], in test [6], in test [7] and in test [8] was inactive.
For the compound `Cc1cccc2[nH]c(-c3ccc(-c4cccc(CNCc5cccc(N)c5)c4)s3)nc12`, the growth inhibition was 85% (active) in test [1] and 102% (active) in test [4]. In addition, the inhibition was 15% in test [2] and -4% in test [3]. The outcome in test [5], in test [6], in test [7] and in test [8] was inactive.
As for `COc1cccc(CNC(=O)[C@H]2CNCCN2C(=O)CCCc2ccccc2)c1`, the figures for the growth inhibition in test [1] and in test [4] were 95% (active) and 91% (active), respectively. In addition, the inhibition was 56% (active) in test [2] and 2% in test [3]. In addition, the result in test [5], in test [6], in test [7] and in test [8] was inactive.
For the compound `O=C(Nc1cccc(-c2cccc(-c3nc4ccc(C(F)(F)F)cc4[nH]3)c2)c1)c1csnn1`, the growth inhibition was 37% in test [1] and 99% (active) in test [4]. For the same compound, the values for the inhibition in test [2] and in test [3] were 45% and 3%, respectively. The outcome in test [5], in test [6], in test [7] and in test [8] was inactive.
Consider `Cc1cc(N(C)CCCN2CCCCC2)nc(Nc2ccc(Cl)cc2)n1`, for which the growth inhibition is 82% (active) in test [1] and 101% (active) in test [4]. Moreover, the inhibition in test [2] was 7%; in test [3], -3%. In addition, the outcome in test [5], in test [6], in test [7] and in test [8] was inactive.
For `Nc1nc(N)c2cc(N(Cc3ccccc3)Cc3ccccc3)ccc2n1`, the values for the growth inhibition in test [1] and in test [4] were 88% (active) and 99% (active), respectively. Also, the inhibition in test [2] was 69% (active); in test [3] it was 3%. Besides, the result in test [5], in test [6], in test [7] and in test [8] was inactive.
Turning to `O=C(Nc1ccc(F)c(C(F)(F)F)c1)N[C@H]1CCN(CCCCCNC(=O)[C@@H]2C[C@H]2c2ccc(Cl)c(Cl)c2)C1`, the growth inhibition in test [1] is 0%; in test [4], 90% (active). For the same compound, the results for the inhibition in test [2] and in test [3] were 46% and 7%, respectively. In addition, the outcome in test [5], in test [6], in test [7] and in test [8] was inactive.
Regarding `COc1ccc(CNC2Cc3ccccc3C2)cc1-c1ccc(S(=O)(=O)NCCN2CCCC2)c(F)c1`, the growth inhibition in test [1] was 69% (active); in test [4], 101% (active). Further, the inhibition was 44% in test [2] and -6% in test [3]. In addition, the result in test [5], in test [6], in test [7] and in test [8] was inactive.
Take `CC(C)Oc1ccc(C=CC(=O)Nc2noc3ccccc23)cc1`: the growth inhibition was 95% (active) in test [1] and 96% (active) in test [4]. In addition, the inhibition in test [2] is 2%; in test [3], 4%. Besides, the outcome in test [5], in test [6], in test [7] and in test [8] was inactive.
With `CC(C)Nc1nc(NCCc2cnc[nH]2)nc(Nc2ccc(Oc3ccccc3)cc2)n1`, the growth inhibition in test [1] was 9%; in test [4], 95% (active). The inhibition was -3% in test [2] and 1% in test [3]. In addition, the result in test [5], in test [6], in test [7] and in test [8] was inactive.
`CCNc1cc(C(=O)N[C@@H](Cc2ccccc2)[C@H](O)CNC(C)(C)CCCC(C)C)cc(N2CCCCS2(=O)=O)c1`: the growth inhibition in test [1] and in test [4] was 98% (active) throughout. Also, the inhibition in test [2] is 5%; in test [3], 2%. In addition, the outcome in test [5], in test [6], in test [7] and in test [8] was inactive.
`CC(C)COc1ccc(C(O)C(CN2CCCCC2)c2ccccc2)cc1` (stereo not given): the growth inhibition in test [1] is 89% (active); in test [4], 93% (active). Moreover, the values for the inhibition in test [2] and in test [3] were 11% and -11%, respectively. The outcome in test [5], in test [6], in test [7] and in test [8] was inactive.
Turning to `O=C(/C=C/c1ccc(Cl)c(Cl)c1)NCCCCCCN1CCN(C(=O)Nc2cc(F)cc(F)c2)CC1`, the growth inhibition in test [1] is -1%; in test [4], 86% (active). For the same compound, the inhibition in test [2] is 23%; in test [3], -1%. The outcome in test [5], in test [6], in test [7] and in test [8] was inactive.

(Values after PubChem BioAssay.)
